Pf apPOL inh = Pf-apPOL inhibitors, biochemical, fluorescence | Plasmodium falciparum apicoplast DNA polymerase (apPOL) | Recombinant Pf-apPOL, molecular beacon fluorescence, 1.5 h | inhibition, % at 10 µM | 210,000 compounds, 0.25% hits | AID 1794808, 2022
mHTT-CaM PPI inh = mutant huntingtin-calmodulin interaction inhibitors – biochemical, AlphaScreen, primary screen. AlphaScreen His-mHTT/GST-CaM binding, luminescence. inhibition, % at 15 µM. 190,000 compounds, 3.6% hits. AID 1671202, 2021
Each line names hits and unclear results; the compound was inactive in the other large screens. Hits are enriched below; roughly 3.5% of the tested compounds scored in any of these assays. No stated cut-off is given here; in the data, active means inhibition above about 50%; inactive means the rest.

CC(C)(C)c1ccc(S(=O)(=O)N2CCNCC2)cc1	none
COc1cc2c(cc1C)/C(=N/OC(=O)c1cc(OC)c(OC)c(OC)c1)CCC2	none
CCOC(=O)c1c(-c2ccccc2)oc2ccc(OCC=C(C)C)cc12	none
Cc1cc(C)c(C#N)c(OC(=O)c2cccs2)n1	none (no result: mHTT-CaM PPI inh)
Cc1cc2[nH]c(C(=O)Nc3c(F)cccc3F)c(CN3CCCC3)c2s1	mHTT-CaM PPI inh 56.0
O=c1oc2c(-c3ccc(Br)cc3)cc(O)cc2s1	none
O=C(Nc1ccc2ncnc(N3CCCCC3)c2c1)c1ccccc1F	mHTT-CaM PPI inh 55
O=S(=O)(Nc1ccc(F)cc1)c1cccnc1Nc1cccc(Cl)c1	mHTT-CaM PPI inh 93.3
Cc1[nH]c2ccccc2c1SCCNC(=O)c1ccccc1F	mHTT-CaM PPI inh 99
COc1cccc(C2CC(c3ccc(C)c(C)c3)=NC3(CCN(C(C)=O)CC3)N2)c1O (stereo not drawn)	none
O=[N+]([O-])c1ccccc1CN1CCN(C2CCCC2)CC1	none
COCc1nc(Cn2ccnc2C)no1	none
O=C(Nc1ccc(Br)cn1)c1cc([N+](=O)[O-])ccc1Cl	none
CCc1onc(C)c1C1CCCN1Cc1ccc(O)cc1 (stereo not drawn)	none
COc1ccc(OC)c(C=C2Oc3c(ccc4c3CN(Cc3ccco3)CO4)C2=O)c1	none
CCOc1ccccc1NC(=O)C1c2cc(OC)c(OC)cc2C(=O)N2CCc3ccccc3C12 (stereo not drawn)	mHTT-CaM PPI inh 54
CCN(CC)CCCNC(=O)Cc1cn(C)c2ccccc12	none
CCOc1ccc(NC(=O)c2c(NC(=O)CNCCN3CCOCC3)sc3c2CCC3)cc1	mHTT-CaM PPI inh 81
O=C(NCCCN1CCCC1=O)c1ccc(-n2nnc3ccccc3c2=O)cc1	none
COc1ccc(CN2CCc3nc(SCc4ccccc4)[nH]c(=O)c3C2)cc1	none
O=C(Nc1ccc(Br)cc1C(=O)O)c1ccccc1F	none
Cc1ccc2[nH]c3c(c2c1)CC(NC(=O)CC(C)C)CC3 (stereo not drawn)	mHTT-CaM PPI inh 93
O=c1oc2ccccc2c(NCc2ccco2)c1[N+](=O)[O-]	none
Cc1ccc(-c2c([C@H]3[C@@H]4C=CCC[C@@]4(C)C(=O)N3Cc3ccccc3)ccc3ccccc23)cc1	none
O=C(NCC1(O)CCCC1)c1ccc2nsnc2c1	none
CCOc1ccc(-n2cc(-c3ccc(OC)cc3)[nH]c2=O)cc1	none
O=S(=O)(NCc1ccco1)c1ccc2[nH]c3c(c2c1)CCCCC3	mHTT-CaM PPI inh 87
Cc1ccc(S(=O)(=O)N2CCC(=O)N([C@H](COCc3ccc(C(F)(F)F)cc3)Cc3ccccc3)CC2)cc1	none
COc1ccc(CNC(=O)C2CCCN(c3cnn(C)c(=O)c3)C2)cc1OC (stereo not drawn)	none
COc1ccc(N=Cc2c(O)n(-c3ccccc3OC)c(=O)c3ccccc23)c(OC)c1	none
Cc1ccc(N2C(=O)S/C(=C\c3ccc(O)cc3)C2=O)cc1	none
CCOc1cc(/C=C2\C(=O)ON=C2C)cc(Cl)c1OCc1ccc(C)cc1	mHTT-CaM PPI inh 71.0
COc1ccc(C2=NN(C(=O)CN(C)C(C)=O)C(c3ccc(C)cc3)C2)cc1 (stereo not drawn)	none
CCOC(=O)N1CCC2(CC1)N=C(c1ccccc1O)CC(c1cc(Cl)ccc1O)N2 (stereo not drawn)	none
CCN(CC)S(=O)(=O)N1CCC(C(=O)NC2CCCc3ccccc32)CC1 (stereo not drawn)	none
CC(C)n1c(=O)c2c(ncn2Cc2ccccc2)n(-c2ccc(F)c(F)c2)c1=O	none
CC(C)NC(=O)c1cncc(-c2ccc(F)cc2F)c1	Pf apPOL inh 63
CCN1c2cc(C)ccc2-n2cccc2C12CCN(C(=O)Nc1cccc(C)c1)CC2	mHTT-CaM PPI inh 65.8
COc1ccc(C=C2Oc3c(ccc4c3CN(c3ccc5c(c3)OCO5)CO4)C2=O)cc1OC	mHTT-CaM PPI inh 59
COc1ccc(OC)c(NC(=O)CC23CC4CC(C2)CC(c2ccccc2)(C4)C3)c1	none
CC(=O)N(CCC1(C(C)C)CCOC(C)(C)C1)Cc1ccc2c(c1)OCO2 (stereo not drawn)	none
CCOC(=O)CC[C@H]1CC[C@]2(CCCN(C(=O)c3ccno3)C2)O1	mHTT-CaM PPI inh 78.3
Cc1ccsc1C1C2=C(CC(C)(C)CC2=O)Nc2ncnn21 (stereo not drawn)	mHTT-CaM PPI inh 87.3
CC(=O)N(C)c1ccc(OCC(O)Cn2c3ccccc3c3ccccc32)cc1 (stereo not drawn)	mHTT-CaM PPI inh 73
COc1ccc(-c2ncccc2CNC(=O)c2cccs2)cc1	none
O=C1N/C(=C\c2ccc(N3CCCC3)cc2)C(=O)N1Cc1ccccc1Cl	Pf apPOL inh 88
CCCCOCC(O)C[N+]1(Cc2ccccc2)CCOCC1 (stereo not drawn)	none
Cc1ccc2nc(Cc3ccccc3)c(NC(=O)C3CCCCC3)n2c1	mHTT-CaM PPI inh 53.9
CN(C)c1ccc(C(O)c2nc3ccccc3n2Cc2ccccc2)cc1 (stereo not drawn)	mHTT-CaM PPI inh 50
Cc1cccc(Nc2nccc(C3CCCN(C(=O)c4ccc(C#N)cc4)C3)n2)c1 (stereo not drawn)	none
COc1ccc(Cl)cc1S(=O)(=O)n1nnc2ccccc21	none
O=C(Cc1ccccc1)N1CC2CC1CC2NS(=O)(=O)c1ccccc1 (stereo not drawn)	none
O=C(NCCc1cccnc1)C1CCN(c2nnc3ccc(C(F)(F)F)cn23)CC1	none
CCN1CCN(CCCNC(=O)CC2CCN(C(=O)C3CCCCC3)CC2)CC1	none
COc1cccc(N2CCN(C(=O)c3sc4cccc(F)c4c3OC)CC2)c1	none
c1ccc2nc(-c3nc4ccccc4[nH]3)ccc2c1	none
O=C(c1ccc(C(F)(F)F)nc1)N1CCOC(COc2ccccc2)C1 (stereo not drawn)	none
Cc1ccc(C2CCCN2C(=O)Cc2ccc(F)cc2)cc1 (stereo not drawn)	none
Cc1ccc(-c2cc(O)cc3sc(=O)oc23)cc1Cl	mHTT-CaM PPI inh 53
O=[N+]([O-])c1ccc(-c2cn3c(n2)SCC3)cc1	none
CCOC(=O)NC(=O)c1ccsc1NC(=O)c1nc2ccccc2s1	mHTT-CaM PPI inh 62
COc1ccc(Cl)cc1C(=O)N1CCc2nc3cc[nH]n3c(=O)c2C1	none
N#CC1=C(N)n2c(s/c(=C\c3ccc(O)cc3)c2=O)=C(C(N)=O)C1c1ccc(O)cc1 (stereo not drawn)	mHTT-CaM PPI inh 53
O=C(c1ccc(Cn2cncn2)cc1)N1CCc2ccccc2C1	none
Cc1ccc2ncc(C#N)c(N3CCC(C(=O)Nc4ccc(F)cc4)CC3)c2c1	none

Compound activity deposited in PubChem BioAssay by University of Kansas High Throughput Screening Laboratory.
